According to PubChem BioAssay (Tox21):
Records with an inconclusive call do not appear. Values without a mark were called inactive. Activity calls are given as the source filed them. The call rests on the fitted dose curve.

assay: qHTS assay for small molecule agonists of the p53 signaling pathway - cell viability (AID 651633); settings: p53RE-bla HCT-116 viability, ATP luminescence, 16 h; series mostly up to 83.3 µM; activity change, negative = cytotoxicity: at the top concentration; further: nearly all actives have a fitted effect of over 30% in size;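 on activity change, negative = cytotoxicity: p53RE-bla HCT reporter cells with a stable beta-lactamase p53 reporter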
Excerpt: National Center for Advancing Translational Sciences [NCATS]
NIH Chemical Genomics Center [NCGC]
U.S. Environmental Protection Agency [EPA]
National Institutes of Environmental Health Sciences [NIEHS]
National Toxicology Program [NTP]
U.S. Food and Drug Administration [FDA]
p53, a tumor suppressor protein, is activated following cellular insult, including DNA damage and other cellular stresses. The activation of p53 regulates cell fate by inducing DNA repair, cell cycle arrest, apoptosis, or cellular senescence. The activation of p53, therefore, is a good indicator of DNA damage and other cellular stresses. […] The activation of the reporter gene under culture conditions can be detected by fluorescence intensity. This cell line was used to screen the Tox21 compound library in a 1536-well plate format and to identify agonists that activate the p53 signaling pathway.
Tox21 Assay Protocol Summary:
The p53RE-bla cells were dispensed at 4,000 cells/5 ul/well in 1536-well black wall/clear bottom plates using a Multidrop dispenser. After the assay plates were incubated at a 37 C/5% CO2 incubator for 5 hours, 23 nL of compounds dissolved in DMSO, positive controls or DMSO only was transferred to the assay plate by a pin tool. The plates were incubated at 37 C for 16 hours. After 1 uL of LiveBLAzerTM B/G FRET substrate was added using a Flying Reagent Dispenser, the plates were incubated at room temperature for 2 hours, and fluorescence intensity was measured by an Envision plate reader.
For cell viability readout that measures cytotoxicity, 4 ul/well of CellTiter-Glo reagent was added into the assay plates using a Flying Reagent Dispenser. After 30 min incubation at room temperature, the luminescence intensity in the plates was measured using a ViewLux plate reader.
On the % scale 0 is the no-effect control and ±100 the full control effect; potency means the concentration at half of the fitted maximal effect.

| SMILES | activity change, negative = cytotoxicity | Potency |
| --- | --- | --- |
| COc1cc(OC)nc(NC(=O)NS(=O)(=O)c2ncccc2OCC(F)(F)F)n1 | -3.69% |  |
| C[C@]1(O)CC[C@H]2[C@@H]3CCC4=CC(=O)CC[C@]4(C)[C@@]3(F)[C@@H](O)C[C@@]21C |  | inactive |
| CC1(C)COP(Oc2ccccc2)OC1 | -19.4% |  |
| COC(=O)COc1ccc(Cl)cc1Cl | -5.24% |  |
| CCNc1nc(NC(C)C)nc(OC)n1 | 15.4% |  |
| Cc1cccc(C#N)c1 | -10.4% |  |
| COC(=O)C(C)Oc1ccc(Oc2ccc(Cl)cc2Cl)cc1 (stereo not given) | -1.73% |  |
| COc1ccc(C(=O)N2CCCC2=O)cc1 | 21.8% |  |
| NC(=O)O | 14% |  |
| O=C(O)C(Br)CBr (stereo not given) | -9.84% [at 95.3 µM] |  |
| CNNC | -9.3% [at 95.3 µM] |  |
| O=S(=O)(O)C(F)(F)C(F)(F)C(F)(F)C(F)(F)C(F)(F)C(F)(F)F | 8.24% |  |
| CC(=O)CC(c1ccc(Cl)cc1)c1c(O)c2ccccc2oc1=O (stereo not given) | 28.4% [at 95.3 µM] |  |
| Cc1cc(C)c(C(=O)P(=O)(C(=O)c2c(C)cc(C)cc2C)c2ccccc2)c(C)c1 | -17.4% |  |
| CC(C)[N+](=O)[O-] | -6.76% |  |
| CN1C[C@@H](NS(=O)(=O)N(C)C)C[C@@H]2c3cccc4c3c(cn4C)C[C@H]21 | 6.48% |  |
| Cc1ncsc1CCCl | 7.91% |  |
| N#CC(CCc1ccc(Cl)cc1)(Cn1cncn1)c1ccccc1 (stereo not given) |  | 6.86 µM (active) |
| BrCCCCCCBr | 11.6% |  |
| COc1cc2c(cc1OC)[C@@]13CCN4CC5=CCO[C@H]6CC(=O)N2[C@H]1[C@H]6[C@H]5C[C@H]43 |  | inactive |

| SMILES | activity change, negative = cytotoxicity | Potency |
| --- | --- | --- |
| C[C@H]1CCC[C@H](O)CCCCCc2cc(O)cc(O)c2C(=O)O1 |  | inactive |
| CCCCCCI | 14.8% |  |
| COC(=O)c1ccccc1S(=O)(=O)NC(=O)Nc1nc(C)cc(C)n1 | 23.5% |  |
| Cc1ncc(CNC(=O)N(CCCl)N=O)c(N)n1 | 10.1% |  |
| O=[N+]([O-])c1cccc2cccnc12 | 9.27% [at 95.3 µM] |  |
| COC(=O)C(c1ccccc1)C1CCCCN1 (stereo not given) |  | inactive |
| CC(C1CC1)C(O)(Cn1cncn1)c1ccc(Cl)cc1 (stereo not given) | -7.5% |  |
| CCOC(=O)NC(=S)Nc1ccccc1NC(=S)NC(=O)OCC | 22.8% |  |
| CN1C(=S)CN=C(c2ccccc2)c2cc(Cl)ccc21 | -7.17% |  |
| CC(C)CC(N(C)C)C1(c2ccc(Cl)cc2)CCC1 (stereo not given) | 9.77% |  |
| CCSC(=O)N(CC)C1CCCCC1 | 9.61% |  |
| CCN(CC)CCOC(=O)C(C)(c1ccccc1)c1ccccc1 | -13.4% |  |
| CNC(=O)Oc1ccc(N(C)C)c(C)c1 | 12.1% |  |
| CNCC(=O)c1ccc(O)c(O)c1 | 5.59% |  |
| CCOP(=O)(N=C1SCCS1)OCC | 4.98% |  |
| CCOP(=S)(Oc1cnc(C(C)(C)C)nc1)OC(C)C (stereo not given) | -13.1% |  |
| CCN(CC)c1nc(C)cc(OP(=S)(OC)OC)n1 | 12.2% |  |
| COc1cc(OC)nc(Oc2cccc(Oc3nc(OC)cc(OC)n3)c2C(=O)O)n1 | 6.84% |  |
| CCC(=O)c1ccccc1 | 8.45% |  |
| C=CCC1=C(C)[C@@H](OC(=O)[C@@H]2[C@@H](C=C(C)C)C2(C)C)CC1=O |  | 61.1 µM (active) |
